These results are taken from PubChem BioAssay (NCI).

About 83,000 compounds went through this panel and 20% of them were active in at least one assay; those are over-represented in the sample as a whole.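 48-hour exposure, single concentration, 96-well plates; percent growth endpoint where 0 means no net growth. Active: below 10.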 Values without a mark were called inactive. Activity calls are given as the source filed them.

Some test systems named below: HCT-15 colon; HT29 colon; SNB-75 CNS; SNB-19 CNS; U251 CNS; PC-3 prostate; SK-MEL-5 melanoma; UACC-62 melanoma; LOX IMVI melanoma; SK-MEL-28 melanoma; SK-MEL-2 melanoma; EKVX NSCLC; SN12C renal; UO-31 renal; TK-10 renal; ACHN renal; CAKI-1 renal; A498 renal; CCRF-CEM leukemia; MOLT-4 leukemia.
Assay in all cases: NCI-60 one-dose screen, 48 h (100 = growth as untreated, 0 = no growth, -100 = all killed)
Conditions in all cases: 10 µM unless noted

On to `COc1ccc(/C(=N/O)c2cc(F)c(F)c(OC)c2F)cc1O`, for which the growth with HCT-15 colon was 22.9%; in the assay on HT29 colon, 28%; in the assay with SNB-75 CNS, -11% (active); with SNB-19 CNS, 38.8%; with U251 CNS it was 18.2%; in the assay on PC-3 prostate, 21.5%. Moreover, the growth in the assay with SK-MEL-5 melanoma is 14.1%; in the assay with UACC-62 melanoma, 29.8%; in the assay with LOX IMVI melanoma it was 46.5%; with SK-MEL-28 melanoma it was 66.9%; in the assay with SK-MEL-2 melanoma, 3.65% (active); in the assay on EKVX NSCLC, 45.5%. Moreover, the growth is 45.7% in the assay on SN12C renal; 52.6% in the assay on UO-31 renal; 88.7% in the assay with TK-10 renal; 48.4% in the assay with ACHN renal; 28.1% in the assay with CAKI-1 renal; 2.7% (active) in the assay on A498 renal. Further, the results for the growth in the assay on CCRF-CEM leukemia and with MOLT-4 leukemia were 15.5% and 37.4%, respectively.
Consider `O=C(O)c1ccc(-n2cc(CNc3ccc(C(F)(F)F)cc3)c(-c3ccccc3)n2)cc1`, for which the growth with HCT-15 colon was 84.3%; in the assay with HT29 colon, 114%; with SNB-75 CNS, 92.1%; with SNB-19 CNS, 102%; with U251 CNS, 81%; with PC-3 prostate, 79.7%. Besides, the growth with SK-MEL-5 melanoma is 91.5%; in the assay with UACC-62 melanoma, 72.9%; in the assay on LOX IMVI melanoma it was 89.2%; in the assay with SK-MEL-28 melanoma, 95.2%; in the assay on SK-MEL-2 melanoma, 93.8%; in the assay on EKVX NSCLC it was 91.8%. Further, the growth in the assay with SN12C renal is 94.6%; in the assay with UO-31 renal, 80.5%; in the assay with TK-10 renal, 110%; in the assay on ACHN renal, 88.9%; with CAKI-1 renal, 87.2%; in the assay on A498 renal it was 87.6%. The growth in the assay on CCRF-CEM leukemia is 91.4%; in the assay on MOLT-4 leukemia, 76.5%.
Take `Nc1cccc2c1CN(C1CCC(=O)NC1=O)C2=O` (stereo not given): the growth with HCT-15 colon is 105%; in the assay on HT29 colon, 101%; in the assay with SNB-75 CNS it was 88.4%; in the assay on SNB-19 CNS, 88.9%; with U251 CNS it was 97%; with PC-3 prostate it was 91%. Further, the growth with SK-MEL-5 melanoma was 103%; in the assay with UACC-62 melanoma, 114%; in the assay with LOX IMVI melanoma it was 99.8%; in the assay with SK-MEL-28 melanoma it was 111%; in the assay with SK-MEL-2 melanoma, 113%; in the assay on EKVX NSCLC it was 94.7%. Moreover, the growth with SN12C renal is 106%; with UO-31 renal, 101%; in the assay with TK-10 renal it was 132%; in the assay with ACHN renal it was 105%; in the assay with CAKI-1 renal, 95.6%; in the assay with A498 renal it was 84.8%. Moreover, the growth in the assay on CCRF-CEM leukemia was 98.7%; with MOLT-4 leukemia, 95.1%.
As for `O=C1CCCCC=C1C[N+](=O)[O-]`, the growth in the assay on HCT-15 colon was 75.2%; in the assay with HT29 colon, 83.3%; in the assay with SNB-75 CNS, 105%; with SNB-19 CNS it was 97.5%; in the assay on U251 CNS, 88.4%; in the assay on PC-3 prostate it was 85.5%. The growth is 71.9% in the assay on SK-MEL-5 melanoma; 91.8% with UACC-62 melanoma; 81.1% with LOX IMVI melanoma; 89.2% in the assay on SK-MEL-28 melanoma; 102% with SK-MEL-2 melanoma; 103% with EKVX NSCLC. The growth with SN12C renal is 95.7%; in the assay with UO-31 renal it was 53.5%; with TK-10 renal it was 107%; with ACHN renal, 75.8%; in the assay with CAKI-1 renal, 76%; in the assay with A498 renal, 117%. For the same compound, the growth with CCRF-CEM leukemia is 54.2%; in the assay on MOLT-4 leukemia, 42.5%.
`CC/C=C\C[C@H](O)C/C=C1/C(=O)C(Cl)=C[C@@H]1C/C=C\CCCC(=O)OC`: the growth is -61.5% (active) in the assay with HCT-15 colon; -76.7% (active) in the assay with HT29 colon; 50% with SNB-75 CNS; -10.9% (active) with SNB-19 CNS; -75.7% (active) in the assay with U251 CNS; -33.9% (active) in the assay with PC-3 prostate. Moreover, the growth was -77.7% (active) in the assay on SK-MEL-5 melanoma; -57% (active) in the assay on UACC-62 melanoma; -89.9% (active) in the assay on LOX IMVI melanoma; -2.03% (active) in the assay with SK-MEL-28 melanoma; -21% (active) with SK-MEL-2 melanoma; -63.2% (active) with EKVX NSCLC. Further, the growth with SN12C renal was -51.7% (active); in the assay on UO-31 renal it was -94.5% (active); in the assay on TK-10 renal it was -34.2% (active); with ACHN renal it was -43.6% (active); with CAKI-1 renal, 13.2%; with A498 renal, 1.86% (active). The growth was -3.78% (active) in the assay with CCRF-CEM leukemia and -6.11% (active) with MOLT-4 leukemia.
With `CC(C)CCC[C@@H](C)[C@H]1CC[C@H]2[C@@H]3CC[C@H]4C/C(=N/O)CC[C@]4(C)[C@H]3CC[C@]12C`, the growth with HCT-15 colon is 111%; in the assay with HT29 colon it was 105%; in the assay with SNB-75 CNS it was 96.9%; with SNB-19 CNS it was 104%; in the assay with U251 CNS, 96.6%; in the assay with PC-3 prostate it was 83.4%. The growth in the assay on SK-MEL-5 melanoma is 98.3%; in the assay with UACC-62 melanoma, 98.6%; with LOX IMVI melanoma it was 96.6%; with SK-MEL-28 melanoma it was 116%; in the assay on SK-MEL-2 melanoma it was 101%; in the assay with EKVX NSCLC, 101%. Also, the growth was 103% in the assay on SN12C renal; 94.3% in the assay with UO-31 renal; 105% with TK-10 renal; 110% with ACHN renal; 96.7% in the assay on CAKI-1 renal; 98.5% with A498 renal. Moreover, the figures for the growth with CCRF-CEM leukemia and with MOLT-4 leukemia were 100% and 95.9%, respectively.
As for `CCOc1ccc(/C=C/C=N/NC(N)=S)cc1`, the growth in the assay on HCT-15 colon is 58.4%; in the assay on HT29 colon it was 62.1%; in the assay with SNB-75 CNS, 80.9%; in the assay with SNB-19 CNS it was 95.8%; with U251 CNS, 90.1%; with PC-3 prostate, 94.1%. For the same compound, the growth in the assay with SK-MEL-5 melanoma is 96%; with UACC-62 melanoma it was 81.9%; in the assay on LOX IMVI melanoma, 77.4%; with SK-MEL-28 melanoma it was 102%; with SK-MEL-2 melanoma, 108%; in the assay on EKVX NSCLC, 95.5%. Besides, the growth in the assay with SN12C renal is 80.4%; in the assay on UO-31 renal, 38.3%; in the assay with TK-10 renal it was 74.1%; with ACHN renal it was 80.2%; in the assay on CAKI-1 renal, 83.9%; with A498 renal, 77.7%. For the same compound, the growth was 62.6% with CCRF-CEM leukemia and 35.8% in the assay on MOLT-4 leukemia.
Regarding `CCCCCCCN(CCCCCCC)C(=N)c1ccc(OC)c2ccccc12`, the growth in the assay on HCT-15 colon is -81.4% (active); in the assay on HT29 colon, -78.8% (active); in the assay on SNB-75 CNS, -98.2% (active); with SNB-19 CNS, -80.7% (active); with U251 CNS, -90.5% (active); in the assay on PC-3 prostate, -92.3% (active). For the same compound, the growth is -93.2% (active) in the assay on SK-MEL-5 melanoma; -76.5% (active) in the assay on UACC-62 melanoma; -98.7% (active) with LOX IMVI melanoma; -82.9% (active) in the assay on SK-MEL-28 melanoma; -82.5% (active) in the assay with SK-MEL-2 melanoma; -21.7% (active) in the assay on EKVX NSCLC. The growth in the assay with SN12C renal was -75.4% (active); in the assay on UO-31 renal it was -86.6% (active); in the assay with TK-10 renal it was -89.4% (active); in the assay on ACHN renal it was -91.9% (active); with CAKI-1 renal it was -12.2% (active); in the assay with A498 renal, -52.9% (active). The growth was -43.5% (active) in the assay with CCRF-CEM leukemia and -50.4% (active) in the assay on MOLT-4 leukemia.
